According to the supplement of paper PMC10849652:
The full data set covers some 7,900 targets. This sample favours those with a hit. About 0.6% of all pairs of compound and target were hits. Values without a mark were called inactive.

How the values were obtained:
Experiment in all cases: log2 fold change, soluble protein after heating vs DMSO (PISA); higher = thermal stabilisation; K562 cells, 10 uM, 30 min; active = over 0.2 and 3.5 SD of the protein, either way, in both replicates (recomputed)
[1] = compound: CC[C@@H]1C(=O)N(C)c2cnc(Nc3ccc(C(=O)NC4CCN(C)CC4)cc3OC)nc2N1C1CCCC1
How it was run: (§1)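 Soluble protein was defined as the supernatant after 21,000xg for 90 min. It came from K562 cells at 2×10^6 cells/mL given 10 μM compound for 30 min, heated in aliquots for 3 min across 48°C-58°C, pooled, and extracted in PBS with 0.5% NP-40 at 4°C, and was quantified by TMTpro 16plex LC-MS/MS with equalised channel sums. Thermal stability against control samples, from duplicates, is reported as log2 fold change.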

volasertib = compound: CC[C@@H]1C(=O)N(C)c2cnc(Nc3ccc(C(=O)N[C@H]4CC[C@H](N5CCN(CC6CC6)CC5)CC4)cc3OC)nc2N1C(C)C [volasertib]
How it was run: as §1

[2] = compound: CC[C@H](C)N1C=C(C2=C(C=C(C=C21)C3=CN=C(C=C3)N4CCNCC4)C(=O)NCC5=C(C=C(NC5=O)C)C)C
How it was run: as §1

epoxomicin = compound: CC[C@H](C)[C@@H](C(=O)N[C@@H]([C@@H](C)O)C(=O)N[C@@H](CC(C)C)C(=O)[C@]1(CO1)C)NC(=O)[C@H]([C@@H](C)CC)N(C)C(=O)C [epoxomicin]
How it was run: as §1

[3] = compound: CCn1c(C(=O)N(C2CC2)C2CC2)cc2c3c(ncn3C)c(Nc3cc(C)n(C)n3)nc21
How it was run: as §1

[4] = compound: CCn1cc(-c2ccnc3[nH]c(-c4cccc(CN(C)C)c4)cc23)c(-c2ccc(NC(=O)N(C)C)cc2)n1
How it was run: as §1

[5] = compound: CN(C)CC(=O)Nc1ccc2[nH]c(=O)c3ccccc3c2c1
How it was run: as §1

rosiglitazone = compound: CN(CCOC1=CC=C(C=C1)C[C@H]2C(=O)NC(=O)S2)C3=CC=CC=N3 (racemic) [rosiglitazone]
How it was run: as §1

[6] = compound: CN1C2=C(C3=C1C(=O)N(N=C3)CC4=CC(=CC=C4)N)SC(=C2)S(=O)C
How it was run: as §1

[7] = compound: CN1CCC(CNc2ccc3ncc(-c4cccc(OC(F)(F)F)c4)n3n2)CC1
How it was run: as §1

UniProt P13498, sequence (P13498 whole entry, looked up): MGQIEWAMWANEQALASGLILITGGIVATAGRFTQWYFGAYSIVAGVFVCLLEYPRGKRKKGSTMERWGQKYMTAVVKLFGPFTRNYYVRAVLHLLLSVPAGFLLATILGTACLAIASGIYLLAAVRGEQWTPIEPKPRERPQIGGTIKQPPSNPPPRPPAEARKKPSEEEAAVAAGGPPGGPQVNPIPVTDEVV
UniProt O15121, sequence (O15121 whole entry, looked up): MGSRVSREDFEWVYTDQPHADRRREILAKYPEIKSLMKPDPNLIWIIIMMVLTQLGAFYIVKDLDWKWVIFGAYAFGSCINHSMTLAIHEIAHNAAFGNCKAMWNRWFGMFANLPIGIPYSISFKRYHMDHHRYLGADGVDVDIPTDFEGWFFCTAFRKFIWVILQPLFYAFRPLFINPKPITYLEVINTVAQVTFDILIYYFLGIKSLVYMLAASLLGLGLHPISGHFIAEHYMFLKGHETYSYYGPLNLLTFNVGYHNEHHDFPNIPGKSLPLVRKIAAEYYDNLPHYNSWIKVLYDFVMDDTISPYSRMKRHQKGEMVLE
UniProt Q96DF8, sequence (Q96DF8 whole entry, looked up): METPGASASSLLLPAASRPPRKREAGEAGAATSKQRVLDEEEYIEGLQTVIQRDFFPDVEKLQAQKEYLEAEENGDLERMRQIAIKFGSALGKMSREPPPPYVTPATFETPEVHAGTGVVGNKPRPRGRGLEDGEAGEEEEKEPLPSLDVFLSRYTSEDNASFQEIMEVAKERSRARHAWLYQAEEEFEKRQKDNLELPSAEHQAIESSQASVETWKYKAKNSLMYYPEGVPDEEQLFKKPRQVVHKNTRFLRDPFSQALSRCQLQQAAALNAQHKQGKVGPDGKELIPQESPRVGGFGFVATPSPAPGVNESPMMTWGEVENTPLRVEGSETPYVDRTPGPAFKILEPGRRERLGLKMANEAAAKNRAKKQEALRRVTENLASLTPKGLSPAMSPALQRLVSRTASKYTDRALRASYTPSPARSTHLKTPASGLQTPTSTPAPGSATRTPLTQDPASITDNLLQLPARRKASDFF
UniProt P17844, sequence (P17844 whole entry, looked up): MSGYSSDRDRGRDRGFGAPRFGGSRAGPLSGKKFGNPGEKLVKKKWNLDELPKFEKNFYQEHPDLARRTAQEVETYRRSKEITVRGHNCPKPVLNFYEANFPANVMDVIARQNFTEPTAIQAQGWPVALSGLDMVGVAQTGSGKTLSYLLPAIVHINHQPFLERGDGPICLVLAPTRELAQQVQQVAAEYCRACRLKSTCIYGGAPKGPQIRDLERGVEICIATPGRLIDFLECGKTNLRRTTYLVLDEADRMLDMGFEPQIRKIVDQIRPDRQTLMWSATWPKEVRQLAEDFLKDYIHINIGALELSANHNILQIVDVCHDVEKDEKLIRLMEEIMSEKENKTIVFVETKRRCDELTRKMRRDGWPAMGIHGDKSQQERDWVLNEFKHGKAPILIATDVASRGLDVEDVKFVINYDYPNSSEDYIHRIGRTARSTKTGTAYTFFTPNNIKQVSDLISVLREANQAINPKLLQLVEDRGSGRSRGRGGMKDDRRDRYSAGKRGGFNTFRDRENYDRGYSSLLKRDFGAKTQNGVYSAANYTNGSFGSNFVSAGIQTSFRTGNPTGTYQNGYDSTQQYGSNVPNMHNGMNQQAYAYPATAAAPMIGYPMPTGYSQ
UniProt Q9Y5Q0, sequence (Q9Y5Q0 whole entry, looked up): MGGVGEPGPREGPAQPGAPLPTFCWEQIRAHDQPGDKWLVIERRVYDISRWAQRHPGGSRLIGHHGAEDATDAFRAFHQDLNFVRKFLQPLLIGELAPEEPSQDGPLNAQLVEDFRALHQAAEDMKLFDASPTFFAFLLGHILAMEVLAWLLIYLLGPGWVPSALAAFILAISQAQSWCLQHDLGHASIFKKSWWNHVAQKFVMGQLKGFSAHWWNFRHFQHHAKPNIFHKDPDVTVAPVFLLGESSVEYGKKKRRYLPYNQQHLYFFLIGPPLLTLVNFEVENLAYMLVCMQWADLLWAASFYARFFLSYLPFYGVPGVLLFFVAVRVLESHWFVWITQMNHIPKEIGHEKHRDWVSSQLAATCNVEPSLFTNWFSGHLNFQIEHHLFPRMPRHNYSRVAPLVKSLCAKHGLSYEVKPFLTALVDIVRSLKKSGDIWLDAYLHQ
UniProt O94905, sequence (O94905 whole entry, looked up): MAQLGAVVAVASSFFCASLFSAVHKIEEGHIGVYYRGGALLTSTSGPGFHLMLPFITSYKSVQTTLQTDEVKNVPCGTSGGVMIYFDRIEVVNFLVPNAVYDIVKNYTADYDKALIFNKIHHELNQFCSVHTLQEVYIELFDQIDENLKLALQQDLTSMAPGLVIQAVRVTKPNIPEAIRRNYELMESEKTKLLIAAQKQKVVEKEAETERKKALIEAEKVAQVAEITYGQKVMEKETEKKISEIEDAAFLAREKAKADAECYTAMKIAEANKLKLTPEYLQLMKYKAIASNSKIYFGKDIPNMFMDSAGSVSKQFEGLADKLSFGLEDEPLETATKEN
UniProt Q96LJ7, sequence (Q96LJ7 whole entry, looked up): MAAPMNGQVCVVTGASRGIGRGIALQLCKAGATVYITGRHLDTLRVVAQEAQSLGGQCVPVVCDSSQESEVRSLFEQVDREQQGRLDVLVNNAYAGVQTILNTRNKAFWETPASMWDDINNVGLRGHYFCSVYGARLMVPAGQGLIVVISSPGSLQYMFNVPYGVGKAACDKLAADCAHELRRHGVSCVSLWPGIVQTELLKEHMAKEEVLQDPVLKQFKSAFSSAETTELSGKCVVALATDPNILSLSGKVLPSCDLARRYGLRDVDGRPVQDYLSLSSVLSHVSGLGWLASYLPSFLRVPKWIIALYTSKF
UniProt Q7Z2Z2, sequence (Q7Z2Z2 whole entry, looked up): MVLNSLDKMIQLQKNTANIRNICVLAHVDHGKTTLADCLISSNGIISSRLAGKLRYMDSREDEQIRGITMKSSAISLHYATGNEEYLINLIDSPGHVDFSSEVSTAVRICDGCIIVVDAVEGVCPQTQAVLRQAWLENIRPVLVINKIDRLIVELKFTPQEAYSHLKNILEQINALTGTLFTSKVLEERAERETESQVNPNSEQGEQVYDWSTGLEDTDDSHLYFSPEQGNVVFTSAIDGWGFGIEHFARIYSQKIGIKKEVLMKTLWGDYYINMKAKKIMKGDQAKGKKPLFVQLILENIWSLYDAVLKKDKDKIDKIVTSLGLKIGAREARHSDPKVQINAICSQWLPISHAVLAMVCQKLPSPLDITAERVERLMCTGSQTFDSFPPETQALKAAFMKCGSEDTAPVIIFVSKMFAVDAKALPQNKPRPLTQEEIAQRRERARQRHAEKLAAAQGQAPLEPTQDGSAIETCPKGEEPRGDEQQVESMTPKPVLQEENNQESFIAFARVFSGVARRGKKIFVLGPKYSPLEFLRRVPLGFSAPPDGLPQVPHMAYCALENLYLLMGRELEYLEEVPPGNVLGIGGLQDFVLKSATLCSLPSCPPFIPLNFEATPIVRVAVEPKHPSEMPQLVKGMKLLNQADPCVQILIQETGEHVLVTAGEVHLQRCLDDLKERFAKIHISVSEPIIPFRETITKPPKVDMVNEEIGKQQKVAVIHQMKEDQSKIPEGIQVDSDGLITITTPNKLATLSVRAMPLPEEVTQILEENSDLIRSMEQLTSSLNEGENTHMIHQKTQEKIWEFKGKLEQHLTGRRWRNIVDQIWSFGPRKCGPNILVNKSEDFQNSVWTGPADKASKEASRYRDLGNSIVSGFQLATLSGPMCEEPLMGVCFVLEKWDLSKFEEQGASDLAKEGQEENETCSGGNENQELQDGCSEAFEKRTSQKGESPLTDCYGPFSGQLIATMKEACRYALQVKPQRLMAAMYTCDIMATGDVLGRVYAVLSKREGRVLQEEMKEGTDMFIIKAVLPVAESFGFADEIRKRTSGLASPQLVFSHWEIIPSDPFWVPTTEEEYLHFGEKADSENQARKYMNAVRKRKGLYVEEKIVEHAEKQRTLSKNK
UniProt Q9H2P9, sequence (Q9H2P9 whole entry, looked up): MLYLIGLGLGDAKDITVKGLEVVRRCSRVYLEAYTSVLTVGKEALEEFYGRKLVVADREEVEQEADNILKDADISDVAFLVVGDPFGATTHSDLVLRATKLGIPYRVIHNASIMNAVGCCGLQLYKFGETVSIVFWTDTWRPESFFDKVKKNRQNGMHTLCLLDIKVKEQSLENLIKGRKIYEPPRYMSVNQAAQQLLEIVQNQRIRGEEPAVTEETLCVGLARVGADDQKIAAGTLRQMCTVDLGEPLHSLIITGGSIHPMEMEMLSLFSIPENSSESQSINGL
UniProt P35222, sequence (P35222 whole entry, looked up): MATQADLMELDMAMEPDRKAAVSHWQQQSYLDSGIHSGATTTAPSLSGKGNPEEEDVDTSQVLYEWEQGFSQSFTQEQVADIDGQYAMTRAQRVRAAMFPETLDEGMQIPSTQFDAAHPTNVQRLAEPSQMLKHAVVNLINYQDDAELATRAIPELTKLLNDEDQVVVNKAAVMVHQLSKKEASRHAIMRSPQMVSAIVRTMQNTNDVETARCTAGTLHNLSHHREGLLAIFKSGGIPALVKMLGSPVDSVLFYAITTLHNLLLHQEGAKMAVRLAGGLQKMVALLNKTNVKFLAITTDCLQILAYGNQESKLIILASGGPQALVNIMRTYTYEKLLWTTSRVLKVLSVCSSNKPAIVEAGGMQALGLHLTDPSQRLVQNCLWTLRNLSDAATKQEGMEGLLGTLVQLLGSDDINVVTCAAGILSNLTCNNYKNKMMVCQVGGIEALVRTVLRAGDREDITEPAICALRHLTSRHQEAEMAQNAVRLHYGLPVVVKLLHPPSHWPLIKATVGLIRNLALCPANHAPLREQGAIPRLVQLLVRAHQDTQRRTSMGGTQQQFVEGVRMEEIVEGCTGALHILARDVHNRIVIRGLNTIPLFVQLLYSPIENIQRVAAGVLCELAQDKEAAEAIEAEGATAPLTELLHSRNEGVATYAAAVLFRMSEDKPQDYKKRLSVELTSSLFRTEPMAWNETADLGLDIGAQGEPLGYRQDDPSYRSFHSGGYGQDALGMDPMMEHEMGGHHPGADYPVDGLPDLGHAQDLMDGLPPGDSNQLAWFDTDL

Target | log2 fold change [1] | log2 fold change (volasertib) | log2 fold change [2] | log2 fold change (epoxomicin) | log2 fold change [3] | log2 fold change [4] | log2 fold change [5] | log2 fold change (rosiglitazone) | log2 fold change [6] | log2 fold change [7]
EDC4 (UniProt Q6P2E9) | -0.126 | -0.47 (active) | 0.042 | 0 | -0.009 | 0.039 | -0.006 | 0.014 | 0.07 | -0.084
FAM177A1 isoform 2 (UniProt Q8N128) | -0.039 | -0.108 | 0.006 | 0.045 | -0.001 | 0.045 | -0.012 | 0.012 | -0.023 | -0.259 (active)
DCUN1D1 (UniProt Q96GG9) | -0.1 | -0.276 (active) | 0.018 | 0.048 | -0.006 | -0.061 | 0.03 | 0.013 | -0.056 | -0.178
EEA1 (UniProt Q15075) | 0.036 | 0.031 | -0.024 | 0.017 | -0.002 | 0.019 | -0.038 | -0.014 | -0.023 | 0.001
DHX40 (UniProt Q8IX18) | -0.006 | -0.236 | 0.188 | -0.037 | -0.074 | -0.013 | 0.026 | 0.166 | -0.076 | -0.029
DNAJC1 (UniProt Q96KC8) | -0.097 | -0.185 | 0.024 | 0.037 | 0.008 | 0.014 | 0.002 | 0.014 | -0.01 | -0.144
ESS2 (UniProt Q96DF8) | -0.025 | -0.245 (active) | -0.077 | -0.012 | 0.026 | 0.036 | -0.032 | -0.008 | 0.024 | -0.012
ERLIN2 (UniProt O94905) | 0.06 | -0.057 | 0.054 | -0.034 | -0.031 | 0.01 | -0.051 | -0.01 | 0.096 | 0.008
EIF4G1 isoform 8 (UniProt Q04637) | -0.114 | -0.487 | 0.174 | 0.016 | -0.076 | 0.005 | 0.031 | 0.047 | 0.181 | -0.425
DNAJC19 (UniProt Q96DA6) | -0.094 | -0.042 | -0.014 | -0.015 | 0.04 | -0.022 | 0.002 | -0.01 | -0.05 | -0.148
EXOC4 (UniProt Q96A65) | -0.145 | -0.606 (active) | 0.095 | 0.005 | -0.129 | 0.021 | 0.061 | 0.021 | 0.103 | -0.243
DHCR24 (UniProt Q15392) | 0.769 | 1.21 (active) | 0.104 | -0.056 | -0.1 | 0.06 | 0.236 | 0 | -0.094 | 0.525
CUX1 isoform 3 (UniProt P39880) | 0.008 | -0.153 | 0.036 | 0.027 | -0.041 | -0.008 | -0.019 | 0.125 | 0.004 | -0.123
CTNNB1 (UniProt P35222) | 0.2 | -0.162 | -0.116 | 0.887 (active) | -0.027 | -0.304 | -0.151 | 0.124 | -0.185 | 0.379
DDX46 (UniProt Q7L014) | -0.259 | -0.275 | 0.087 | 0.192 | -0.211 | -0.129 | 0.133 | 0.106 | -0.066 | 0.087
DHRS3 (UniProt O75911) | 0.134 | 0.02 | 0.02 | -0.002 | 0.001 | 0.001 | -0.054 | -0.013 | -0.062 | 0.056
EFL1 (UniProt Q7Z2Z2) | -0.024 | -0.245 (active) | 0.014 | 0.008 | -0.008 | -0.006 | 0.025 | 0.019 | -0.037 | -0.091
DCAF6 isoform 3 (UniProt Q58WW2) | 0.077 | 0.05 | -0.064 | 0.025 | 0.013 | -0.03 | -0.035 | 0.006 | 0.006 | 0.004
DDX5 (UniProt P17844) | -0.426 (active) | -0.589 (active) | 0.103 | 0.149 | -0.115 | -0.083 | 0.101 | 0.066 | 0.018 | 0.019
CWC27 (UniProt Q6UX04) | -0.103 | -0.421 (active) | 0.086 | 0.094 | -0.089 | 0.117 | 0.066 | 0.143 | -0.011 | -0.091
EXOC7 (UniProt Q9UPT5) | -0.156 | -0.619 (active) | 0.09 | 0.048 | -0.091 | 0.015 | 0.006 | 0.048 | 0.033 | -0.317 (active)
DHRS1 (UniProt Q96LJ7) | 0.164 | 0.302 | 0.039 | -0.062 | 0.034 | -0.098 | -0.048 | -0.022 | -0.051 | 0.065
DNAJC7 (UniProt Q99615) | -0.079 | -0.266 (active) | 0.104 | 0.073 | -0.014 | -0.025 | 0.014 | 0.017 | -0.052 | -0.142
FADS3 (UniProt Q9Y5Q0) | -0.02 | 0.095 | 0.013 | -0.016 | 0.046 | -0.116 | -0.05 | -0.019 | -0.13 | -0.231
DEGS1 (UniProt O15121) | 0.061 | -0.02 | 0.012 | -0.037 | -0.028 | -0.168 | 0.068 | -0.041 | -0.1 | 0.019
CTSZ (UniProt Q9UBR2) | -0.954 (active) | -1.54 (active) | -0.058 | 0.02 | 0.022 | 0 | -0.026 | -0.028 | -0.087 | -0.843 (active)
CYBA (UniProt P13498) | -0.091 | -0.125 | -0.026 | 0.037 | 0.047 | 0.074 | -0.02 | 0.058 | -0.064 | -0.04
DTNBP1 (UniProt Q96EV8) | -0.017 | 0.009 | -0.002 | 0.048 | 0.026 | -0.086 | -0.009 | 0.016 | -0.028 | 0.01
DPH5 isoform 5 (UniProt Q9H2P9) | 0.047 | 0.08 | -0.022 | 0.049 | -0.055 | -0.018 | -0.013 | 0.013 | -0.115 | 0.034
ECH1 (UniProt Q13011) | 0.019 | 0.276 | 0.024 | 0.036 | -0.032 | -0.021 | 0.023 | 0.052 | -0.041 | 0.694 (active)
